Experimental data as given in PubChem BioAssay (NCI).
The panel holds about 79,000 compounds, 15% with a hit somewhere; the sample as a whole holds those more often. Values without a mark were called inactive. Active and inactive are the calls of the source. Rule as the data show it: active = growth inhibition above about 70%; inactive = the rest.

Legend:
[1] = NCI Yeast Anticancer Drug Screen. Data for the rad52 strain (AID 147);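 also: 0% = growth of vehicle-treated control cultures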; details: S. cerevisiae rad52 mutant growth inhibition, stronger effect = higher value
Procedure, shortened: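 Compounds are applied to a genetically defined yeast strain lacking normal DNA damage repair, and inhibition of growth is expressed relative to cultures given vehicle only.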

[2] = NCI Yeast Anticancer Drug Screen. Data for the wt1 strain (AID 149);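 also: 0% = growth of vehicle-treated wt1 cultures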; details: S. cerevisiae wt1 strain (SPY 50644) growth inhibition, stronger effect = higher value
Procedure, shortened: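 Each compound is tested on wt1 yeast and the loss of growth versus vehicle gives the inhibition value.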

[3] = NCI Yeast Anticancer Drug Screen. Data for the rad50EPP+ strain (AID 151);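 also: 0% = growth of vehicle-treated control cultures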; details: S. cerevisiae rad50 mutant strain, stronger effect = higher value
Procedure, shortened: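 Compounds were applied to the rad50EPP+ yeast strain, which bears a defined DNA repair alteration, and growth inhibition was determined relative to vehicle-treated cultures.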

[4] = NCI Yeast Anticancer Drug Screen. Data for the mgt1 strain (AID 153); details: S. cerevisiae mgt1 mutant growth inhibition, stronger effect = higher value
Procedure, shortened: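 Strain: mgt1 yeast, one of a set carrying defined DNA damage repair or cell cycle control alterations. Compound-treated growth compared with vehicle.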

[5] = NCI Yeast Anticancer Drug Screen. Data for the rad50 strain (AID 155);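 also: 0% = growth of vehicle-only cultures of the same strain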; details: S. cerevisiae rad50 strain growth inhibition, stronger effect = higher value
Procedure, shortened: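 Vehicle-treated cultures provide the reference for the growth inhibition reported for compound-exposed, repair-deficient yeast.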

[6] = NCI Yeast Anticancer Drug Screen. Data for the mec2-1 strain (AID 157); details: S. cerevisiae mec2-1 strain, stronger effect = higher value
Procedure, shortened: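 Strain: mec2-1 (DNA repair/cell cycle alteration). Compound exposure, then growth measured; inhibition expressed relative to vehicle.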

[7] = NCI Yeast Anticancer Drug Screen. Data for the rad14 strain (AID 159);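 also: 0% = growth of vehicle-treated control cultures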; details: S. cerevisiae rad14 strain growth inhibition, stronger effect = higher value
Procedure, shortened: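 Inhibition of growth is reported for a repair-deficient yeast mutant following compound treatment, calculated relative to cultures that received vehicle.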

[8] = NCI Yeast Anticancer Drug Screen. Data for the sgs1 mgt1 strain (AID 161);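 also: 0% = growth of cultures given vehicle only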; details: S. cerevisiae sgs1 mgt1 strain, stronger effect = higher value
Procedure, shortened: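 Mutant yeast exposed to compound; growth scored against vehicle-only wells.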

[9] = NCI Yeast Anticancer Drug Screen. Data for the CLN2oe strain (AID 163);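 also: 0% = growth of vehicle-only control cultures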; details: S. cerevisiae CLN2oe strain, stronger effect = higher value
Procedure, shortened: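 Growth of a genetically modified yeast strain is measured after compound exposure and compared with cultures given vehicle alone.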

[10] = NCI Yeast Anticancer Drug Screen. Data for the cln2 rad14 strain (AID 165);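 also: 0% = growth equal to vehicle treated cultures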; details: S. cerevisiae cln2 rad14 strain, stronger effect = higher value
Procedure, shortened: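 Compounds are applied to the cln2 rad14 yeast strain, and growth is then compared with that of vehicle-treated cultures to give inhibition.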

[11] = NCI Yeast Anticancer Drug Screen. Data for the bub3 strain (AID 167); details: S. cerevisiae bub3 mutant strain, stronger effect = higher value
Procedure, shortened: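 Mutant yeast screening strain plus compound; vehicle-treated cultures serve as the 0% inhibition reference.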

[12] = NCI Yeast Anticancer Drug Screen. Data for the wt2 strain (AID 169); details: S. cerevisiae wt2 strain growth inhibition, stronger effect = higher value
Procedure, shortened: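 This strain belongs to a panel of yeast strains with defined genetic alterations in DNA damage repair or cell cycle control. Compounds are applied, and growth inhibition is measured against vehicle-treated cultures.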

[13] = NCI Yeast Anticancer Drug Screen. Data for the sgs1 strain (AID 173);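 also: 0% = growth of vehicle-only control cultures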; details: S. cerevisiae sgs1 mutant, stronger effect = higher value
Procedure, shortened: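 Growth of a yeast strain bearing a defined genetic alteration is measured after compound treatment. Inhibition is expressed relative to vehicle-only controls.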

[14] = NCI Yeast Anticancer Drug Screen. Data for the mlh1 rad18 strain (AID 175); details: S. cerevisiae mlh1 rad18 strain growth inhibition, stronger effect = higher value
Procedure, shortened: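 Read-out is yeast growth inhibition, calculated against vehicle-only controls. The compound was applied to a strain engineered with DNA damage repair alterations.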

[15] = NCI Yeast Anticancer Drug Screen. Data for the rad18 strain (AID 177); details: S. cerevisiae rad18 mutant growth inhibition, stronger effect = higher value
Procedure, shortened: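 Growth of the mutant yeast strain after compound exposure, normalised to vehicle-only cultures.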

[16] = at 5.0 µM (retest, dose inferred, filed as 0.5)
[17] = at 50.0 µM (retest, dose inferred, filed as 5.0)

O=C(CCCN1CCC2(CC1)CC(=O)N(N1CCCCCC1)C2=O)c1ccc(F)cc1
growth inhibition ([1]; at 1.2 µM): 23% | growth inhibition ([1]; at 3.7 µM): 34% | growth inhibition ([1]; at 11.0 µM): 46% | growth inhibition ([1]; at 33.0 µM): 53% | growth inhibition ([1]; at 100.0 µM): 65% | growth inhibition ([2]; at 1.2 µM): 11% | growth inhibition ([2]; at 3.7 µM): 24% | growth inhibition ([2]; at 11.0 µM): 25% | growth inhibition ([2]; at 33.0 µM): 34% | growth inhibition ([2]; at 100.0 µM): 41% | growth inhibition ([3]; at 1.2 µM): -2% | growth inhibition ([3]; at 3.7 µM): -2% | growth inhibition ([3]; at 11.0 µM): -1% | growth inhibition ([3]; at 33.0 µM): -1% | growth inhibition ([3]; at 100.0 µM): 0% | growth inhibition ([4]; at 1.2 µM): 32% | growth inhibition ([4]; at 3.7 µM): 45% | growth inhibition ([4]; at 11.0 µM): 67% | growth inhibition ([4]; at 33.0 µM): 75% (active) | growth inhibition ([4]; at 100.0 µM): 89% (active) | growth inhibition ([5]; at 1.2 µM): 29% | growth inhibition ([5]; at 3.7 µM): 26% | growth inhibition [5, 16]: 14% | growth inhibition ([5]; at 11.0 µM): 33% | growth inhibition ([5]; at 33.0 µM): 49% | growth inhibition [5, 17]: 46% | growth inhibition ([5]; at 50.0 µM): 80.8% (active) | growth inhibition ([5]; at 100.0 µM): 61% | growth inhibition ([6]; at 1.2 µM): 25% | growth inhibition ([6]; at 3.7 µM): 28% | growth inhibition [6, 16]: 13% | growth inhibition ([6]; at 11.0 µM): 31% | growth inhibition ([6]; at 33.0 µM): 40% | growth inhibition [6, 17]: 41% | growth inhibition ([6]; at 50.0 µM): 45.8% | growth inhibition ([6]; at 100.0 µM): 45% | growth inhibition ([7]; at 1.2 µM): 45% | growth inhibition ([7]; at 3.7 µM): 51% | growth inhibition ([7]; at 11.0 µM): 64% | growth inhibition ([7]; at 33.0 µM): 73% (active) | growth inhibition ([7]; at 100.0 µM): 87% (active) | growth inhibition [8, 16]: 45% | growth inhibition [8, 17]: 74% (active) | growth inhibition ([8]; at 50.0 µM): 84.4% (active) | growth inhibition ([9]; at 1.2 µM): 49% | growth inhibition ([9]; at 3.7 µM): 45% | growth inhibition ([9]; at 11.0 µM): 58% | growth inhibition ([9]; at 33.0 µM): 71% (active) | growth inhibition ([9]; at 100.0 µM): 79% (active) | growth inhibition [10, 16]: 63% | growth inhibition [10, 17]: 82% (active) | growth inhibition ([10]; at 50.0 µM): 72% (active) | growth inhibition ([11]; at 1.2 µM): 40% | growth inhibition ([11]; at 3.7 µM): 41% | growth inhibition [11, 16]: 36% | growth inhibition ([11]; at 11.0 µM): 51% | growth inhibition ([11]; at 33.0 µM): 61% | growth inhibition [11, 17]: 41% | growth inhibition ([11]; at 50.0 µM): 73.3% (active) | growth inhibition ([11]; at 100.0 µM): 66% | growth inhibition ([12]; at 1.2 µM): 20% | growth inhibition ([12]; at 3.7 µM): 32% | growth inhibition ([12]; at 11.0 µM): 41% | growth inhibition ([12]; at 33.0 µM): 53% | growth inhibition ([12]; at 100.0 µM): 68% | growth inhibition ([13]; at 1.2 µM): 43% | growth inhibition ([13]; at 3.7 µM): 45% | growth inhibition ([13]; at 11.0 µM): 65% | growth inhibition ([13]; at 33.0 µM): 73% (active) | growth inhibition ([13]; at 100.0 µM): 77% (active) | growth inhibition [14, 16]: 25% | growth inhibition [14, 17]: 56% | growth inhibition ([14]; at 50.0 µM): 76% (active) | growth inhibition ([15]; at 1.2 µM): 29% | growth inhibition ([15]; at 3.7 µM): 49% | growth inhibition ([15]; at 11.0 µM): 57% | growth inhibition ([15]; at 33.0 µM): 66% | growth inhibition ([15]; at 100.0 µM): 65%

O=C(O)C1CCCCC1c1c2ccc(=O)c(O)c-2oc2c(O)c(O)ccc12 (stereo unspecified)
growth inhibition ([1]; at 1.2 µM): -18% | growth inhibition ([1]; at 3.7 µM): -26% | growth inhibition ([1]; at 11.0 µM): -20% | growth inhibition ([1]; at 33.0 µM): 24% | growth inhibition ([1]; at 100.0 µM): 79% (active) | growth inhibition ([2]; at 1.2 µM): -17% | growth inhibition ([2]; at 3.7 µM): -11% | growth inhibition ([2]; at 11.0 µM): -3% | growth inhibition ([2]; at 33.0 µM): 32% | growth inhibition ([2]; at 100.0 µM): 82% (active) | growth inhibition ([3]; at 1.2 µM): -9% | growth inhibition ([3]; at 3.7 µM): 0% | growth inhibition ([3]; at 11.0 µM): -24% | growth inhibition ([3]; at 33.0 µM): -39% | growth inhibition ([3]; at 100.0 µM): -48% | growth inhibition ([4]; at 1.2 µM): 11% | growth inhibition ([4]; at 3.7 µM): 10% | growth inhibition ([4]; at 11.0 µM): 15% | growth inhibition ([4]; at 33.0 µM): 53% | growth inhibition ([4]; at 100.0 µM): 86% (active) | growth inhibition ([5]; at 1.2 µM): -12% | growth inhibition ([5]; at 3.7 µM): -22% | growth inhibition [5, 16]: 9% | growth inhibition ([5]; at 11.0 µM): -16% | growth inhibition ([5]; at 33.0 µM): 28% | growth inhibition [5, 17]: 77% (active) | growth inhibition ([5]; at 50.0 µM): 77.8% (active) | growth inhibition ([5]; at 100.0 µM): 77% (active) | growth inhibition ([6]; at 1.2 µM): -38% | growth inhibition ([6]; at 3.7 µM): -32% | growth inhibition [6, 16]: -7% | growth inhibition ([6]; at 11.0 µM): -13% | growth inhibition ([6]; at 33.0 µM): 46% | growth inhibition [6, 17]: 80% (active) | growth inhibition ([6]; at 50.0 µM): 82.1% (active) | growth inhibition ([6]; at 100.0 µM): 85% (active) | growth inhibition ([7]; at 1.2 µM): -17% | growth inhibition ([7]; at 3.7 µM): -7% | growth inhibition ([7]; at 11.0 µM): -9% | growth inhibition ([7]; at 33.0 µM): 19% | growth inhibition ([7]; at 100.0 µM): 84% (active) | growth inhibition [8, 16]: 7% | growth inhibition [8, 17]: 80% (active) | growth inhibition ([8]; at 50.0 µM): 59.4% | growth inhibition ([9]; at 1.2 µM): 15% | growth inhibition ([9]; at 3.7 µM): 28% | growth inhibition ([9]; at 11.0 µM): 23% | growth inhibition ([9]; at 33.0 µM): 67% | growth inhibition ([9]; at 100.0 µM): 86% (active) | growth inhibition [10, 16]: -21% | growth inhibition [10, 17]: 74% (active) | growth inhibition ([10]; at 50.0 µM): 56.2% | growth inhibition ([11]; at 1.2 µM): 0% | growth inhibition ([11]; at 3.7 µM): 6% | growth inhibition [11, 16]: -7% | growth inhibition ([11]; at 11.0 µM): 12% | growth inhibition ([11]; at 33.0 µM): 72% (active) | growth inhibition [11, 17]: 80% (active) | growth inhibition ([11]; at 50.0 µM): 87.2% (active) | growth inhibition ([11]; at 100.0 µM): 86% (active) | growth inhibition ([12]; at 1.2 µM): -32% | growth inhibition ([12]; at 3.7 µM): -23% | growth inhibition ([12]; at 11.0 µM): -25% | growth inhibition ([12]; at 33.0 µM): 13% | growth inhibition ([12]; at 100.0 µM): 73% (active) | growth inhibition ([13]; at 1.2 µM): -11% | growth inhibition ([13]; at 3.7 µM): -20% | growth inhibition ([13]; at 11.0 µM): -16% | growth inhibition ([13]; at 33.0 µM): 33% | growth inhibition ([13]; at 100.0 µM): 74% (active) | growth inhibition [14, 16]: -3% | growth inhibition [14, 17]: 84% (active) | growth inhibition ([14]; at 50.0 µM): 75.3% (active) | growth inhibition ([15]; at 1.2 µM): -8% | growth inhibition ([15]; at 3.7 µM): 5% | growth inhibition ([15]; at 11.0 µM): 2% | growth inhibition ([15]; at 33.0 µM): 20% | growth inhibition ([15]; at 100.0 µM): 80% (active)
